“And” between values parts separate entries of the source, which are not always exact repeats. Equal entries are not always repeated. Results filed as inconclusive are left out. The source made the active and inactive calls. Calls come from the whole dose curve; as a rule, active = well fitted activation curve with a large enough effect; inconclusive = small, poorly fitted or top-dose-only effect; inactive = no such curve, though single readings can be large or run the other way.
Potency is the fitted concentration of half-maximal effect.

Sequence of Cellular tumor antigen p53 (Homo sapiens) (P04637 whole entry, looked up): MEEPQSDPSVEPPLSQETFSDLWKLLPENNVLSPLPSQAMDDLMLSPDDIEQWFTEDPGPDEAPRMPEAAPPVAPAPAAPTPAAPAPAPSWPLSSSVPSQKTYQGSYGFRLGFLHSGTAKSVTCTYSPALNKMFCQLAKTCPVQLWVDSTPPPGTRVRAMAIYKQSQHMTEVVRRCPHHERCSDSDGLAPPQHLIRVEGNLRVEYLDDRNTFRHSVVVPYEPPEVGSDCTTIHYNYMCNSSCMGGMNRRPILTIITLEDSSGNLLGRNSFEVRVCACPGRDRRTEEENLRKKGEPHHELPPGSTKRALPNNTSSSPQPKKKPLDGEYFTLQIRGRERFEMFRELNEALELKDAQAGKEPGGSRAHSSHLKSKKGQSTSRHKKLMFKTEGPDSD

The experiment addresses Cellular tumor antigen p53 (Homo sapiens) (UniProt P04637). Briefly: Primary qHTS for small molecule compounds that upregulate eGFP-tagged delta133p53alpha (in N-terminal) cells. (AID 2060322).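 For activation: cells pre-induced with doxycycline then dosed without doxycycline; series mostly up to about 56 µM; 0% = DMSO vehicle and 100% = reference activator.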 Note: nearly all actives have a fitted effect of over 75% in size. To be noted: NCI-H358 eGFP-delta133p53alpha fluorescence, 24 h; activation: stronger effect = higher value. From the text: Assay Development and Screening Technology
National Center for Advancing Translational Sciences (NCATS),
National Institute of Health (NIH), Rockville, Maryland
Cellular senescence (CS) is one of the hallmarks of aging and age-related diseases. Senescent cells are characterized by an irreversible growth arrest, an increase in senescence-associated beta-galactosidase (SA-beta-gal) activity and p16INK4a expression, an activation of the DNA damage response pathways, and the emergence of a senescence-associated secretory phenotype (SASP).
Delta133p53alpha, a human/primate-specific p53 protein isoform, delays or inhibits the induction of CS and SASP in various types of human cells, including progeria-derived fibroblasts, primary normal astrocytes, and CD8+ T lymphocytes. Induction of delta133p53alpha with small molecule compounds may provide therapeutic opportunities for inhibition of senescence/SASP-associated pathologies in progeria syndromes, astrocyte-mediated neuroprotection in neurodegenerative diseases, and possibly prevention and treatment of a wider range of senescence- and aging-associated diseases.
Here we report the development and validation of a cell-based quantitative high throughput screening (qHTS) assay in 1,536-well format. This qHTS assay uses the NCI-H358 cell line with doxycycline-inducible expression of enhanced green fluorescent protein (eGFP)-tagged delta133p53alpha, which allows efficient and highly quantitative measurement of the protein levels.
PROTOCOL TABLE (as described by Inglese J, Shamu CE and Guy RK. 2007)
SEQUENCE No. (e.g., 1, 2, 3, etc.); […] (e.g., Cells, Incubation, Reagent, etc.); VALUE; DESCRIPTION.
1; Cells; 4uL; 800 doxycycline treated cells / well in doxycycline-free media, 1536-well black, clear-bottom low base Aurora microplates.
2; Compounds; 23 nL; Kalypsis pin tool (Wako) equipped with 1536-well pin heads, 5-azacytidine positive control.
3; Incubation; 24 hr; 37C, 5% CO2; 95% relative humidity.
4; Aspiration; 1x; BioTek EL406 washer dispenser (Agilent).
5; Fixing; 3.5% paraformaldehyde, BioTek EL406 washer dispenser (Agilent).
6; Washing; 1x PBS; BioTek EL406 washer dispenser (Agilent).
7; Nuclei staining; 1:1000 dilution of Hoechst 33342 (Thermofisher), BioTek EL406 washer dispenser (Agilent).
8; Incubation; 20 min; in the dark at room temperature.
9; Washing; 2x, 1x PBS (ThermoFisher), BioTek EL406 washer dispenser (Agilent).
10; Reagent; 10 uL; 1x PBS per well, sealed with clear adhesive tape.
NOTES (numbers refer to sequence numbers above).
1. NCI-H358 cells expressing eGFP-tagged delta133p53alpha were grown in T75 culture flasks and treated with doxycycline for 24h, at 10 ng/ml for eGFP-D133p53a cells (N-terminal cell) and 100 ng/ml for D133p53a-eGFP cells (C-terminal cells). Cells were trypsinized, counted using a Counted 3 Automated Cell Counter (Thermo Fisher), and diluted to a concentration of 200,000 cells/ml. A Multidrop Combi Reagent Dispenser (ThermoFisher) was used to dispense 800 cells/well in […] of doxycycline-free media, into 1536-well black/clear bottom low base plates (AuroraMicroplates).
2. After plating cells, 23 nl of compound library, DMSO vehicle control or positive control (5-azacytidine) were transferred by Pin Tool (Wako). The plate map layout was the same for each plate: (column 1) non-doxycycline treated cells + DMSO vehicle control; (column 2) doxycycline treated cells + DMSO vehicle control baseline; (column 3) doxycycline treated cells + positive control 57.5 uM final concentration 5-azacytidine; (column 4) doxycycline treated cells + serial dilution of 5-azacytidine, 16-point 1:2 titration spanning 1.8 nM to […] final concentration; (columns 5-48) doxycycline treated cells + titration of library compounds.
3. Cells were incubated at 37 °C, 5 % CO2, 95% RH with breathable metal lid for 24h.
4-10. […] After two washes, 10 ul of 1X PBS (Thermo Fisher) was dispensed to each well. Clear adhesive plate seals (VWR) were applied and plates stored at 4 °C.
11. […]
`CC(C)[C@H](CO)Nc1nc(Nc2ccc(C(=O)O)c(Cl)c2)c2ncn(C(C)C)c2n1`: the activation is 6.33% (inactive). Still for that read-out and setting: under `C=C(C)C1CC=C(C(=O)O)CC1` (stereo not given) stands -6.28% (inactive); under `C=C1C[C@H]2[C@@H]3C=C(C)C4=CC(=O)CC[C@]4(C)[C@H]3CC[C@]2(C)[C@@]1(OC(C)=O)C(C)=O`, -0.837% (inactive); under `CC(C)[C@@H](c1ccc(C(F)(F)F)cc1CN(Cc1cc(C(F)(F)F)cc(C(F)(F)F)c1)c1nnn(C)n1)N1CCC(C(=O)O)CC1`, 6.68% (inactive). Take `O=C(O)CN1C(=O)c2cccc3cccc(c23)C1=O`: the activation was -6.69% (inactive). Same read-out and setting: as for `COC(=O)C1=COC(O[C@@H]2O[C@H](CO)[C@@H](O)[C@H](O)[C@H]2O)/C(=C\COC(=O)c2ccc(OC3OC(CO)C(O)C(O)C3O)c(OC)c2)C1CC(=O)OCCc1ccc(O)cc1` (stereo not given in full), the figure is -11.5% (inactive); as for `COc1ccc(-c2oc3c(CC=C(C)C)c(O)cc(O)c3c(=O)c2O)cc1`, -9.57% (inactive). On to `C(#Cc1cccc(CN2CCOCC2)c1)CCN1CCCCC1`, for which the activation is -4.3% (inactive). As for `Nc1ccn([C@H]2O[C@H](CO)[C@@H](O)C2(F)F)c(=O)n1`, the activation is 7.37% (inactive). Regarding `Cc1ccccc1NC(=O)Nc1ccc(CC(=O)N(C)[C@@H](CC(C)C)C(=O)NCC[C@H](NC(=O)[C@@H]2CCCN2S(=O)(=O)c2cc(Cl)cc(Cl)c2)C(=O)O)cc1`, the activation is 1.67% (inactive). Take `Cc1cc(Nc2nc(NC(C)c3ncc(F)cn3)ncc2Cl)n[nH]1` (stereo not given): the activation is 8.04% (inactive). For the molecule `C=CC[C@]12C[C@@H](OC)C(=O)C(OC)=C1O[C@@H](c1cc(OC)c3c(c1)OCO3)[C@@H]2C`, the activation is -13.4% (inactive).

As to `CCC(=O)O[C@H]1[C@H](O[C@@H]2[C@@H](C)[C@H](O[C@H]3C[C@@](C)(OC)[C@@H](O)[C@H](C)O3)[C@@H](C)C(=O)O[C@H](CC)[C@@](C)(O)[C@H](O)[C@@H](C)C(=O)[C@H](C)C[C@@]2(C)O)O[C@H](C)C[C@@H]1N(C)C`, the activation was 0.837% (inactive). Still for that read-out and setting: as for `Cc1cc2c(cc1Cl)N(C(=O)Nc1ccnc3ccccc13)CC2`, the figure is 4.1% (inactive). The same measure, in the same setting: as for `CC(=O)c1ccc2c(c1)N(CCCN(C)C)c1ccccc1S2`, the figure is 3.95% (inactive) and -33.1% (inactive); as for `CCOC(=O)c1cc(C#N)c(N2CCC(C(=O)NS(=O)(=O)Cc3ccccc3)CC2)nc1C`, 5.67% (inactive). The same measure, in the same setting: under `COc1ccc(/C=C/C(=O)N2CCCC2)cc1` stands 2.68% (inactive); under `CSc1cccc(Nc2ncc3cc(-c4c(Cl)cccc4Cl)c(=O)n(C)c3n2)c1`, -0.477% (inactive); under `O=C(/C=C/c1ccc(O)cc1)OCC1OC(O)C(OC2OC(CO)C(O)C(O)C2O)C(O)C1O` (stereo not given), -13% (inactive). Turning to `Cc1ccc(S(=O)(=O)NC(=O)NC2CCCCCCC2)cc1`, the activation was -3.95% (inactive). Consider `CN(C)CCOC(c1ccccc1)c1ccc(Br)cc1` (stereo not given), for which the activation was -6.21% (inactive). The same measure, in the same setting: under `Cc1cnn(C)c1C(=O)Nc1cc(Nc2ccc3c(C=Cc4ccccn4)n[nH]c3c2)ccc1F` stands 18.7% (inactive). The same measure, in the same setting: under `CC(C)C(=O)O[C@@H]1[C@@H](O)[C@@H](O[C@H]2O[C@H](CO)[C@@H](O)[C@H](O)[C@H]2O)O[C@H](CO)[C@H]1O` stands 3.82% (inactive); under `C=CCNc1nc(NCC=C)nc(N2CCN(C(c3ccc(F)cc3)c3ccc(F)cc3)CC2)n1`, -14.2% (inactive); under `CCCN1CCC[C@@H](c2cccc(S(C)(=O)=O)c2)C1`, -7.64% (inactive). Still for that read-out and setting: as for `C[C@@H]1CN(CC(=O)N2CC(C)(C)c3ncc(Cc4ccc(F)cc4)cc32)[C@@H](CN2CCOC[C@H]2C)CN1`, the figure is -14.4% (inactive); as for `CC(C(O)c1ccc(O)cc1)N1CCC(Cc2ccccc2)CC1` (stereo not given), -5.02% (inactive) and -1% (inactive) and -19.5% (inactive).

As for `O=C(Nc1ccncc1)c1cc([N+](=O)[O-])ccc1Cl`, the activation was 6.63% (inactive). Regarding `CC(O)(CC(=O)O)CC(=O)OCc1ccc(O[C@@H]2O[C@H](CO)[C@@H](O)[C@H](O)[C@H]2O)cc1` (stereo not given in full), the activation is -13.7% (inactive).

Consider `COc1cccc2nc(-c3cccs3)nc(NN3C(=O)C=C(C)C3=O)c12`, for which the Potency is 19.3 µM (active). Consider `C[C@@H](NCCc1ccc(O)cc1)[C@@H](O)c1ccc(O)cc1`, for which the activation is -21.6% (inactive). Turning to `CC(C)=CCCC1(C)Oc2cc3c(c4c2C2C(O4)C(C)(O)CCC21)CN(C(CCC(=O)O)C(=O)O)C3=O` (stereo not given), the activation is -3.05% (inactive). On the same count and under the same terms, as for `O=C(C=Cc1ccc(/C=C/C(=O)Nc2ccc(C3=NCCN3)cc2)cc1)Nc1ccc(C2=NCCN2)cc1`, the figure is -8.95% (inactive); as for `CCCC1=CC2=C(CO1)C(=O)C(C)(OC(=O)c1c(C)cc(OC)cc1O)C(O)C2` (stereo not given), -24.4% (inactive); as for `Cc1cnc(NC(=O)Nc2cc(Br)c(C)cc2OCC2CNCCO2)cn1` (stereo not given), 11.6% (inactive). Turning to `CCCCCCCC(=O)OCC(COC(=O)CCCCCCC)OC(=O)CCCCCCC`, the activation is -13.4% (inactive). The same measure, in the same setting: as for `C/C=C1\[C@H](O[C@@H]2O[C@H](CO)[C@@H](O)[C@H](O)[C@H]2O)OC=C(C(=O)OC)[C@H]1CC(=O)OC`, the figure is 4.46% (inactive); as for `CC(C)(C)c1ccc(S(=O)(=O)NCc2ccc(C(=O)Nc3cccnc3)cc2)cc1`, 1.91% (inactive); as for `C[C@@H]1CC[C@]2(C(=O)OC3OC(CO)C(O)C(O)C3O)CC[C@]3(C)C(=CCC4[C@@]5(C)CC[C@H](O)[C@](C)(C(=O)O)C5CC[C@]43C)C2[C@]1(C)O` (stereo not given in full), -8.93% (inactive). `CC(=O)O[C@H]1CC[C@]2(C)[C@H]3CC[C@]4(C)Oc5oc(C)cc(=O)c5C[C@H]4[C@]3(C)CC[C@H]2C1(C)C`: the activation was 0% (inactive).
